# Laboratory results taken from the supplement of paper PMC8728848.
# The sample as a whole holds a higher share of the strongest signals than the screen did.
# Key:
# Experiment in all cases: glycan array binding signal (z-score within array); higher = stronger binding
# Conditions in all cases: glycan notation: IUPAC condensed, linker removed
# [1] = target: Fuc(a1-2)Gal(b1-3)GalNAc(b1-3)Gal(a1-4)Gal(b1-4)Glc
# Outline: (§1)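 The binding signal is a Z-score computed within each array. Data were drawn from 3228 arrays in the Consortium for Functional Glycomics database, restricted to those with a known protein sequence. Scores were averaged over arrays of the same protein sequence at different concentrations or buffers, and over linkers, and negative values can be taken as non-binding.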
# [2] = target: Fuc(a1-2)Gal(b1-3)[Fuc(a1-4)]GlcNAc(b1-3)[Gal(b1-4)GlcNAc(b1-6)]Gal(b1-4)Glc
# Outline: as §1
# [3] = target: Fuc(a1-2)Gal(b1-4)[Fuc(a1-3)]GlcNAc(b1-3)GalNAc
# Outline: as §1
# [4] = target: Fuc(a1-2)Gal6S(b1-4)Glc6S
# Outline: as §1
# [5] = target: Fuc(a1-2)[Gal(a1-3)]Gal(b1-4)GlcNAc(b1-2)Man
# Outline: as §1
# [6] = target: Fuc(a1-2)[Gal(a1-3)]Gal(b1-4)GlcNAc(b1-6)GalNAc
# Outline: as §1
# [7] = target: Fuc(a1-2)[Gal(a1-3)]Gal(b1-4)[Fuc(a1-3)]GlcNAc(b1-3)GalNAc
# Outline: as §1
# [8] = target: Fuc(a1-3)[GalNAc(b1-4)]GlcNAc
# Outline: as §1
# [9] = target: Gal(a1-3)Gal(b1-4)GlcNAc(b1-2)Man
# Outline: as §1
# [10] = target: Gal(a1-3)Gal(b1-4)[Fuc(a1-3)]GlcNAc(b1-2)Man(a1-3)[Gal(a1-3)Gal(b1-4)[Fuc(a1-3)]GlcNAc(b1-2)Man(a1-6)]Man(b1-4)GlcNAc(b1-4)GlcNAc
# Outline: as §1
# [11] = target: Gal(b1-3)GlcNAc(a1-6)Gal(b1-4)GlcNAc
# Outline: as §1
# [12] = target: Gal(b1-3)GlcNAc(b1-6)GalNAc
# Outline: as §1
# [13] = target: Gal(b1-3)[Fuc(a1-4)]GlcNAc
# Outline: as §1
# [14] = target: Gal(b1-4)GlcNAc(b1-3)Gal(b1-4)GlcNAc(b1-2)Man(a1-3)[Gal(b1-4)GlcNAc(b1-3)Gal(b1-4)GlcNAc(b1-2)Man(a1-6)]Man(b1-4)GlcNAc(b1-4)GlcNAc
# Outline: as §1
# [15] = target: Gal(b1-4)GlcNAc(b1-3)Gal(b1-4)GlcNAc(b1-2)[Gal(b1-4)GlcNAc(b1-3)Gal(b1-4)GlcNAc(b1-6)]Man(a1-6)[Gal(b1-4)GlcNAc(b1-3)Gal(b1-4)GlcNAc(b1-2)Man(a1-3)]Man(b1-4)GlcNAc(b1-4)[Fuc(a1-6)]GlcNAc
# Outline: as §1
# [16] = target: Gal(b1-4)GlcNAc(b1-3)Gal(b1-4)GlcNAc(b1-3)Gal(b1-4)GlcNAc(b1-2)Man(a1-3)[Gal(b1-4)GlcNAc(b1-3)Gal(b1-4)GlcNAc(b1-3)Gal(b1-4)GlcNAc(b1-2)Man(a1-6)]Man(b1-4)GlcNAc(b1-4)GlcNAc
# Outline: as §1
# [17] = target: Gal(b1-4)GlcNAc(b1-3)Gal(b1-4)GlcNAc(b1-3)Gal(b1-4)GlcNAc(b1-2)[Gal(b1-4)GlcNAc(b1-3)Gal(b1-4)GlcNAc(b1-3)Gal(b1-4)GlcNAc(b1-6)]Man(a1-6)[Gal(b1-4)GlcNAc(b1-3)Gal(b1-4)GlcNAc(b1-3)Gal(b1-4)GlcNAc(b1-2)Man(a1-3)]Man(b1-4)GlcNAc(b1-4)[Fuc(a1-6)]GlcNAc
# Outline: as §1
# [18] = target: Gal(b1-4)GlcNAc(b1-3)Gal(b1-4)GlcNAc(b1-3)[Gal(b1-4)GlcNAc(b1-3)Gal(b1-4)GlcNAc(b1-6)]GalNAc
# Outline: as §1
# [19] = target: Gal(b1-4)GlcNAc(b1-3)Gal(b1-4)GlcNAc(b1-6)[Gal(b1-3)]GalNAc
# Outline: as §1
# [20] = target: Gal(b1-4)GlcNAc(b1-3)[Gal(b1-4)GlcNAc(b1-6)]GalNAc
# Outline: as §1
# [21] = target: Gal(b1-4)GlcNAc(b1-6)Gal(b1-4)GlcNAc(b1-6)GalNAc
# Outline: as §1
# GalNAc(a1-3)GalNAc = target: GalNAc(a1-3)GalNAc
# Outline: as §1
# GalNAc(b1-3)Gal = target: GalNAc(b1-3)Gal
# Outline: as §1
# GalNAc3S(b1-4)GlcNAc3S = target: GalNAc3S(b1-4)GlcNAc3S
# Outline: as §1
# Glc(a1-4)Glc = target: Glc(a1-4)Glc
# Outline: as §1
# [22] = target: GlcNAc(b1-3)Gal(b1-4)GlcNAc(b1-3)Gal(b1-4)GlcNAc(b1-2)Man(a1-3)[GlcNAc(b1-3)Gal(b1-4)GlcNAc(b1-3)Gal(b1-4)GlcNAc(b1-2)Man(a1-6)]Man(b1-4)GlcNAc(b1-4)GlcNAc
# Outline: as §1
# [23] = target: GlcNAc(b1-3)Gal(b1-4)GlcNAc(b1-3)Gal(b1-4)GlcNAc(b1-2)[GlcNAc(b1-3)Gal(b1-4)GlcNAc(b1-3)Gal(b1-4)GlcNAc(b1-6)]Man(a1-6)[GlcNAc(b1-3)Gal(b1-4)GlcNAc(b1-3)Gal(b1-4)GlcNAc(b1-2)Man(a1-3)]Man(b1-4)GlcNAc(b1-4)[Fuc(a1-6)]GlcNAc
# Outline: as §1
# [24] = target: GlcNAc(b1-3)Gal(b1-4)GlcNAc(b1-3)Gal(b1-4)GlcNAc(b1-3)Gal(b1-4)GlcNAc(b1-3)Gal(b1-4)GlcNAc(b1-2)Man(a1-3)[GlcNAc(b1-3)Gal(b1-4)GlcNAc(b1-3)Gal(b1-4)GlcNAc(b1-3)Gal(b1-4)GlcNAc(b1-3)Gal(b1-4)GlcNAc(b1-2)Man(a1-6)]Man(b1-4)GlcNAc(b1-4)[Fuc(a1-6)]GlcNAc
# Outline: as §1
# [25] = target: GlcNAc(b1-3)Gal(b1-4)GlcNAc(b1-6)[Gal(b1-3)]GalNAc
# Outline: as §1
# GlcNAc(b1-3)GalNAc = target: GlcNAc(b1-3)GalNAc
# Outline: as §1
binder,measurement,setting,value
"ECA (Erythrina cristagalli), P83410 (protein) VETISFSFSEFEPGNDNLTLQGAALITQSGVLQLTKINQNGMPAWDSTGRTLYTKPVHMWDSTTGTVASFETRFSFSIEQPYTRPLPADGLVFFMGPTKSKPAQGYGYLGVFNNSKQDNSYQTLAVEFDTFSNPWDPPQVPHIGIDVNSIRSIKTQPFQLDNGQVANVVIKYDAPSKILHVVLVYPSSGAIYTIAEIVDVKQVLPDWVDVGLSGATGAQRDAAETHDVYSWSFQASLPE",glycan array binding signal (z-score),[1],-0.125
same,glycan array binding signal (z-score),[2],-0.309
same,glycan array binding signal (z-score),[3],0.542
same,glycan array binding signal (z-score),[4],-0.123
same,glycan array binding signal (z-score),[5],-0.485
same,glycan array binding signal (z-score),[6],-0.455
same,glycan array binding signal (z-score),[7],-0.399
same,glycan array binding signal (z-score),[8],-0.226
same,glycan array binding signal (z-score),[9],-0.517
same,glycan array binding signal (z-score),[10],10.5
same,glycan array binding signal (z-score),[11],-0.325
same,glycan array binding signal (z-score),[12],-0.491
same,glycan array binding signal (z-score),[13],-0.234
same,glycan array binding signal (z-score),[14],3.88
same,glycan array binding signal (z-score),[15],0.699
same,glycan array binding signal (z-score),[16],4.58
same,glycan array binding signal (z-score),[17],1.81
same,glycan array binding signal (z-score),[18],4.2
same,glycan array binding signal (z-score),[19],4.88
same,glycan array binding signal (z-score),[20],5.59
same,glycan array binding signal (z-score),[21],5.39
same,glycan array binding signal (z-score),GalNAc(a1-3)GalNAc,-0.186
same,glycan array binding signal (z-score),GalNAc(b1-3)Gal,-0.272
same,glycan array binding signal (z-score),GalNAc3S(b1-4)GlcNAc3S,-0.509
same,glycan array binding signal (z-score),Glc(a1-4)Glc,-0.148
same,glycan array binding signal (z-score),[22],3.72
same,glycan array binding signal (z-score),[23],3.4
same,glycan array binding signal (z-score),[24],0.151
same,glycan array binding signal (z-score),[25],-0.412
same,glycan array binding signal (z-score),GlcNAc(b1-3)GalNAc,-0.366
